These results are taken from PubChem BioAssay.

In experiment [1] the test system is Wnt5a (protein binding on small-molecule microarray). In words: Wnt5a binders on small-molecule microarray, primary screen, biophysical, 635/667 nm fluorescence (AID 1142).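 Also: fluorescence read at 667 nm with signal to noise per printed feature.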 The conditions noted are these: 635 nm fluorescence, higher = more signal.
Experiment [2] is described as follows: cell viability in Huh7 cells, primary screen, cytotoxicity control for HCV replication inhibitor project, CellTiter-Glo luminescence, basal, 48 h (AID 1143).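 Also: Huh7 hepatoma cells carrying a hepatitis C replication reporter with no stimulus; test concentration not given here.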 The following applies: Huh7 HCV replicon, higher = more signal, called active from +8 up or from −8 down. In general terms: In ATP-based viability assays light output follows the ATP content of the culture.

A short description of experiment [3]: P. aeruginosa biofilm formation inhibitors, primary screen, PAO1 strain, BacTiter-Glo luminescence, LB-PBS (AID 1144). The following applies: 12 h, higher = more signal.
A short description of experiment [4]: CREB reporter modulators without forskolin, primary screen, cell-based, PC12, CRE-LacZ reporter, unstimulated (AID 1145). The following applies: no forskolin, luminescence, 4.5 h, higher = more signal, called active from +8 up or from −8 down.
The nature of experiment [5]: CREB reporter modulators under forskolin, primary screen, cell-based, PC12, CRE-LacZ reporter, forskolin-stimulated (AID 1146).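 Also: PC12 cells with 6xCRE LacZ reporter stimulated by forskolin 10 µM; beta-galactosidase reporter signal reflecting CREB driven transcription.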 The following applies: luminescence, 4.5 h, higher = more signal, called active from +8 up or from −8 down.
Experiment [6] addresses Streptavidin (Streptomyces avidinii) (UniProt P22629). In words: streptavidin binders on small-molecule microarray, primary screen, artefact control for SMM compound annotation, biophysical, 635/667 nm fluorescence (AID 1147).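 Also: signal reflects streptavidin binding to arrayed compounds as a control protein.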 The following applies: streptavidin binding, higher = more signal.
Experiment [7] is described as follows: small-molecule binders of probe aInhba, primary screen, biochemical, small-molecule microarray, 635/667 nm fluorescence (AID 1148).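 Also: score merges 667nm spot fluorescence with signal-to-noise for antibody binding to printed compounds.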 The following applies: higher = more signal.
The target in experiment [8] is Torsin-1A (Homo sapiens) (UniProt O14656). Nature of the experiment: torsin A binders from cell lysate, primary screen, small-molecule microarray, wild-type, 635/667 nm (AID 1149). The conditions noted are these: COS7 hTOR1A-WT lysate, 635 nm fluorescence, higher = more signal.
Chain of Torsin-1A (Homo sapiens) (O14656 whole entry, looked up): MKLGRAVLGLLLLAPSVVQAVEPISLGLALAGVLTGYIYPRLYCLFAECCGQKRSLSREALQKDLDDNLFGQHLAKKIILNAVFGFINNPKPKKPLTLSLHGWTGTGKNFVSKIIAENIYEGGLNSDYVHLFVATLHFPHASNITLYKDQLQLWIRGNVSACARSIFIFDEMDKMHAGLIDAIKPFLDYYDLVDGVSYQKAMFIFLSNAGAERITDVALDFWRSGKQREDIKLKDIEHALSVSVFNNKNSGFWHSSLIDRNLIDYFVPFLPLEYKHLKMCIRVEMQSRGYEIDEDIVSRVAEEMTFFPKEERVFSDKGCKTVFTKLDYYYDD
Experiment [9] shares this target. In words: small-molecule binders of mutant TOR1A in lysate, primary screen, cell lysate, small-molecule microarray, COS7 lysate, 635/667 nm fluorescence (AID 1150).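 Also: score pools 667 nm emission and signal to noise measuring lysate protein binding.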 The conditions noted are these: COS7 hTOR1A mutant lysate, 635 nm fluorescence, higher = more signal.
Experiment [10] deals with Sonic hedgehog protein (Shh). Nature of the experiment: small-molecule binders of Shh protein, primary screen, biochemical, small-molecule microarray, 635/667 nm fluorescence (AID 1151).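 Also: Shh protein binding to compounds spotted on small-molecule microarray slides; score combines spot fluorescence intensity with signal-to-noise across triplicate slides.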 The conditions noted are these: small-molecule microarray binding, 635 nm fluorescence; higher = more signal.
The nature of experiment [11]: E. coli DRC41 culture turbidity changes, primary screen, E. coli filamentation inducer project, strain DRC41, OD650, 48 h (AID 1152).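 Also: E. coli MC1000 strain DRC41 lacking acrAB efflux pump and sulA.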 The conditions noted are these: E. coli DRC41 (acrAB sulA), higher = more signal, called active from +8 up or from −8 down.
Experiment [12] in a line: small-molecule binders of probe aLefty1, primary screen, biochemical, small-molecule microarray, 635/667 nm fluorescence (AID 1153).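 Also: score merges spot fluorescence with signal-to-noise ratio from the scanned slide images.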 The following applies: higher = more signal.
The nature of experiment [13]: PSAC antagonists in infected red cells, primary screen, cell-based, P. falciparum Indochina, OD700, 1 h (AID 1154). The conditions noted are these: P. falciparum Indochina infected RBC osmotic lysis, higher = more signal, called active from +8 up or from −8 down.
A short description of experiment [14]: PSAC antagonists in infected red cells, primary screen, cell-based, P. falciparum Indochina, OD700, 2 h (AID 1155).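 Also: lysis reports solute entry through the parasite surface anion channel PSAC; channel blockers reduce lysis of infected cells.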 The conditions noted are these: P. falciparum Indochina infected erythrocytes, osmotic lysis OD700; higher = more signal, called active from +8 up or from −8 down.
Experiment [15] in a line: osmotic lysis modulators in infected erythrocytes, primary screen, PSAC antagonist project, cell-based, P. falciparum Indochina, OD700, 3 h (AID 1156). The conditions noted are these: higher = more signal, called active from +8 up or from −8 down.
A short description of experiment [16]: PSAC antagonists in infected red cells, primary screen, cell-based, P. falciparum Indochina, OD700, 18 h (AID 1157). The following applies: P. falciparum Indochina infected erythrocytes, osmotic lysis OD700, 18 h; higher = more signal, called active from +8 up or from −8 down.
The nature of experiment [17]: modulators of S6 phosphorylation in cells, primary screen, cell-based, A549, cytoblot, luminescence, serum-stimulated (AID 1158).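 Also: serum-stimulated A549 lung adenocarcinoma cells; signal is phosphorylated S6 detected by cytoblot immunostaining with HRP secondary.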 The conditions noted are these: A549 phospho-S6 cytoblot, 5 h, higher = more signal.
Experiment [18] addresses NADPH oxidase 2 (Homo sapiens) (UniProt P04839). Nature of the experiment: NOX2-dependent H2O2 signal modulators, primary screen, NOX inhibitor project, cell-based, HEK293-NOX2, PMA-stimulated, Amplex Red fluorescence (AID 1159). Also: test concentration not given here. The following applies: 45 min, higher = more signal, called active from +8 up or from −8 down.
Experiment [19] deals with NADPH oxidase 4 (Homo sapiens) (UniProt Q9NPH5). In words: NOX4-dependent H2O2 signal modulators, primary screen, NOX inhibitor project, cell-based, HEK293-NOX4, tetracycline-induced, Amplex Red fluorescence (AID 1160). The following applies: 45 min, higher = more signal, called active from +8 up or from −8 down.
Chain of NADPH oxidase 4 (Homo sapiens) (Q9NPH5 whole entry, looked up): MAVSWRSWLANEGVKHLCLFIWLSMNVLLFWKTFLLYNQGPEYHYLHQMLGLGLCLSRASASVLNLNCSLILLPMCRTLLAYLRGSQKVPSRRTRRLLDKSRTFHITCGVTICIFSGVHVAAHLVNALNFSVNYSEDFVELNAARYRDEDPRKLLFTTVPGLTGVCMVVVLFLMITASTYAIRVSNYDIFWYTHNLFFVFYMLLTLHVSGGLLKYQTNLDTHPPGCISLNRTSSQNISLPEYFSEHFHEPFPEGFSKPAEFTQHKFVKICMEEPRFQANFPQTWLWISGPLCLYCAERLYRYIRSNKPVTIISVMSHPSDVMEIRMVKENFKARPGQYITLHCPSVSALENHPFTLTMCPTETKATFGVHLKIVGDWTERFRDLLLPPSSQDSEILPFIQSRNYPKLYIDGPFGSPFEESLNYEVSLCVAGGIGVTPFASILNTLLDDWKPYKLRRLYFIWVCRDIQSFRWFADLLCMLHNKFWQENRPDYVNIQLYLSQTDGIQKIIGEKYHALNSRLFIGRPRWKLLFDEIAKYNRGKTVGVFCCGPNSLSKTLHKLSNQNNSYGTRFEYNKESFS
For experiment [20], the target named is NADPH oxidase 5 (Homo sapiens) (UniProt Q96PH1). Nature of the experiment: NOX5-dependent H2O2 signal modulators, primary screen, NOX inhibitor project, cell-based, HEK293-NOX5, Amplex Red fluorescence (AID 1161). The conditions noted are these: HEK293-NOX5, ionomycin, 45 min, higher = more signal.
Chain of NADPH oxidase 5 (Homo sapiens) (Q96PH1 whole entry, looked up): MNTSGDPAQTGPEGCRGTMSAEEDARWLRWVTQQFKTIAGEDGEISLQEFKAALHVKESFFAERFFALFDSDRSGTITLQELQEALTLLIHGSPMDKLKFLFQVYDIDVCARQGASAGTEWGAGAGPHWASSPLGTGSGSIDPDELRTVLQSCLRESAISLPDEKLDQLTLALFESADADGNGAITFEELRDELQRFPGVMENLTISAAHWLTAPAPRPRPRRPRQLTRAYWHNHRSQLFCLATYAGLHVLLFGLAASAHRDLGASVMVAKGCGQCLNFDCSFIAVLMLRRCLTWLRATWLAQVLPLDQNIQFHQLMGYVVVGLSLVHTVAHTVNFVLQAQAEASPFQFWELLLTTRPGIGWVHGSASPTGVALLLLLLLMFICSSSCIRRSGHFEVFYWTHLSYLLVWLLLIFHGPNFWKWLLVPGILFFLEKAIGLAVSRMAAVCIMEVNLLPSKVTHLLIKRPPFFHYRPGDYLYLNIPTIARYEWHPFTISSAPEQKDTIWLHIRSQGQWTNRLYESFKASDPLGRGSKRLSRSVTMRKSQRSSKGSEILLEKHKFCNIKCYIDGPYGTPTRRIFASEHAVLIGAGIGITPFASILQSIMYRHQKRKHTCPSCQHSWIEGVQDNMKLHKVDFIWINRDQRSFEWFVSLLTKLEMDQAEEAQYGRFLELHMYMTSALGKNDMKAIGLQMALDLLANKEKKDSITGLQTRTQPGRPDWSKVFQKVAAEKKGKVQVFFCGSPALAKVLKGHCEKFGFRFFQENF

Activity calls are given as the source filed them. Unless noted, no rule for the calls is given here.

Chain of Streptavidin (Streptomyces avidinii) (P22629 whole entry, looked up): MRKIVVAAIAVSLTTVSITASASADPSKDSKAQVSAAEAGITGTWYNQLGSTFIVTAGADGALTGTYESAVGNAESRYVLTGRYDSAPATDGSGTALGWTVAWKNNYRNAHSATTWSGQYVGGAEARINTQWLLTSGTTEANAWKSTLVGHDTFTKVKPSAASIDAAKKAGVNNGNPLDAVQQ
Chain of NADPH oxidase 2 (Homo sapiens) (P04839 whole entry, looked up): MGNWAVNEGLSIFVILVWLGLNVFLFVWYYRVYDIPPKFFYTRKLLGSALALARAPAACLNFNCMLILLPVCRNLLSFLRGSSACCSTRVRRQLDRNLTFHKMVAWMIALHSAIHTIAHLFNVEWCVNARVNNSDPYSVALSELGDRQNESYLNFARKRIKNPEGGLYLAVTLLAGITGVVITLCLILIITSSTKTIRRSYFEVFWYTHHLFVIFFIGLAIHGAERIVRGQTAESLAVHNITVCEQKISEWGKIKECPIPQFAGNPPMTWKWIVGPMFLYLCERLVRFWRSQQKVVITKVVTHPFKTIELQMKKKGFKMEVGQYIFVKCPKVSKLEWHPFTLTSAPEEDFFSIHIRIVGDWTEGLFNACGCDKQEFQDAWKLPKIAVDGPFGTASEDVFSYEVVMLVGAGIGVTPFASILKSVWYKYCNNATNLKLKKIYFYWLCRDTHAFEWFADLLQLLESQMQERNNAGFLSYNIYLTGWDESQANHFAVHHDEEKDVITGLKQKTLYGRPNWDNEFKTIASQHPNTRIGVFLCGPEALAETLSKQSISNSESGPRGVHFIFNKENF

In the case of `CC(C)=CCCC(C)=CCON=C1C[C@@H](O)[C@@H](O)[C@@H]2[C@@H]3C(=O)N(C[C@@H]4CCCO4)C(=O)[C@@H]3CC[C@@H]12`, the composite z-score in [1] is 0.311; in experiment [6], -0.0996; in [7], -0.0933; in [8] it was 2.06; in experiment [9], 2.01; in [10] it was 1.73. In addition, the composite z-score in experiment [12] turned out to be 0.0371. In addition, the z-score is -0.678 (inactive) in experiment [2]; 0.518 (inactive) in experiment [3]; -0.659 (inactive) in [4]; -0.227 (inactive) in [5]; 0.381 (inactive) in experiment [11]; 1.53 (inactive) in experiment [13]. The z-score was 0.767 (inactive) in experiment [14]; 0.369 (inactive) in experiment [15]; 0.549 (inactive) in experiment [16]; -0.622 in experiment [17]; 0.752 (inactive) in [18]; 0.604 (inactive) in [19]. Also, the z-score in experiment [20] worked out at 0.0838.
With `COCCCNC(=O)[C@@]1(CCS(=O)(=O)c2ccccc2)N=C(c2ccc(OCCCO)cc2)O[C@H]1c1ccccc1`, the composite z-score in experiment [1] was 0.68; in experiment [6], 0.188; in [7] it was 0.38; in experiment [8], 1.45; in experiment [9], 2.73; in [10] it was -0.766. This compound also had a composite z-score in experiment [12] of 0.812. In addition, the z-score in experiment [2] is -1.7 (inactive); in [3], -0.701 (inactive); in [4], 0.951 (inactive); in experiment [5], 0.353 (inactive); in experiment [11] it was 2.46 (inactive); in experiment [13] it was 28.5 (active). Besides, the z-score in experiment [14] is 21 (active); in experiment [15], 1.08 (inactive); in experiment [16], 1.55 (inactive); in experiment [17], 0.326; in experiment [18] it was 3.58 (inactive); in experiment [19], 1.71 (inactive). This compound also registered a z-score in experiment [20] of -0.339.
For the compound `Cc1cc2c(nc1C)CCCN2CC(O)CN1CCN(C)CC1` (stereo not given), the composite z-score was -0.168 in [1]; 0.549 in experiment [6]; 0.198 in experiment [7]; 0.679 in [8]; 0.528 in experiment [9]; 0.672 in experiment [10]. The compound further displayed a composite z-score in [12] of 0.0733. Also, the z-score was -1.28 (inactive) in experiment [2]; 0.816 (inactive) in [3]; -0.613 (inactive) in experiment [4]; -0.91 (inactive) in [5]; -0.243 (inactive) in experiment [11]; 0.339 (inactive) in experiment [13]. Moreover, the z-score in experiment [14] was 0.494 (inactive); in experiment [15], 0.0085 (inactive); in [16], -0.0963 (inactive); in [17], -0.542; in experiment [18] it was 0.438 (inactive); in experiment [19] it was -1.07 (inactive). Further, in [20], the z-score is -1.08.
As to `CCc1cc2c(nc1CC)CCN(CCC(C)=NOC[C@@H](O)COCc1ccco1)C2`, the composite z-score in experiment [1] amounted to 0.391; in experiment [6], 0.536; in experiment [7] it was 0.149; in [8], 3.95; in [9], 3.64; in experiment [10], 2.31. In addition, the composite z-score in experiment [12] came out at 1.09. The z-score in experiment [2] is -0.112 (inactive); in experiment [3], 0.132 (inactive); in experiment [4], 2.16 (inactive); in experiment [5], 0.785 (inactive); in [11], 0.538 (inactive); in [13], 2.3 (inactive). In addition, the z-score in experiment [14] was -0.0282 (inactive); in [15], 0.0761 (inactive); in experiment [16], 0.147 (inactive); in [17], -0.659; in experiment [18], -0.566 (inactive); in experiment [19], 0.162 (inactive). The z-score in [20] was determined as 1.84.
Turning to `COc1cccc([C@@H]2Oc3ccc(Br)cc3C(=O)[C@H]2O)c1`, the composite z-score in experiment [1] is 0.134; in [6], 0.286; in experiment [7] it was -0.089; in [8], 0.561; in experiment [9] it was 1.1; in [10], 0.936. The same compound gave a composite z-score in [12] of -0.0464. Moreover, the z-score is -3.91 (inactive) in [2]; -0.591 (inactive) in experiment [3]; 4.08 (inactive) in experiment [4]; 0.136 (inactive) in experiment [5]; 0.91 (inactive) in experiment [11]; 20 (active) in experiment [13]. For the same compound, the z-score in experiment [14] is 3.35 (inactive); in experiment [15], -0.0836 (inactive); in [16] it was 0.592 (inactive); in experiment [17] it was -0.256; in experiment [18] it was 0.658 (inactive); in [19] it was -1.89 (inactive). In [20], this compound came in with a z-score of -0.879.
